# Over roughly 33,000 sequences, “E-score (-0.5 to 0.5)” has its median near -0.011; the highest 2% begin near 0.28. The sample holds the highest values, similar sequences and a random draw of the others, so the mix is not that of the screen.
# Biological target: T1, Gcr1 (UniProt P07261)
# T1 sequence: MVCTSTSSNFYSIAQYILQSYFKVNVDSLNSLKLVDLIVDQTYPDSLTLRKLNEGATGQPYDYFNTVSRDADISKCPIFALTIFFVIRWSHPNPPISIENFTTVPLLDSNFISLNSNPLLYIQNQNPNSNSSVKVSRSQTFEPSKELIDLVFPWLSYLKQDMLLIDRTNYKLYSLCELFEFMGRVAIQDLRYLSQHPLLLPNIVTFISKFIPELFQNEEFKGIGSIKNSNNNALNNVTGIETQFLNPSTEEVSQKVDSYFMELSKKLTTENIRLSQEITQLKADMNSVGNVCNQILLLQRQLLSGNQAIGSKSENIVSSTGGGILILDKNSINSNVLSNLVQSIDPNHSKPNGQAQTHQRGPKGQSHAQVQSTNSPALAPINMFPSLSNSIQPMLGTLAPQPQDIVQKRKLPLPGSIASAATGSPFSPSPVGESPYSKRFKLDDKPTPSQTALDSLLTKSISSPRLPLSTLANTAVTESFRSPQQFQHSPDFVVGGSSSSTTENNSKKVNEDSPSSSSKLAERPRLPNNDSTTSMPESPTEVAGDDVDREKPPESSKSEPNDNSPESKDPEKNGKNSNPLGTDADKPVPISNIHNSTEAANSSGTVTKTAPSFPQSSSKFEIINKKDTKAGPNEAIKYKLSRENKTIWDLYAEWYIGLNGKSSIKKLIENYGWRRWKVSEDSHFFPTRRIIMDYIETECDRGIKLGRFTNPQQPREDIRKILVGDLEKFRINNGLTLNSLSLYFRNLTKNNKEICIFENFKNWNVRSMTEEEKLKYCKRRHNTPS
# Assay: PBM E-score (8-mer binding enrichment) (E-score (-0.5 to 0.5)); higher = stronger / more preferred TF binding
# Settings: protein concentration: 100 nM; construct: GST-full length
# How it was run: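 Masliner-normalised scans of fluorescent anti-GST signal were the basis for scoring. That signal came from GST-tagged yeast transcription factors applied at about 100-200 nM to double-stranded universal all-10-mer Agilent arrays on fresh or once-stripped slides. Each ungapped eight-base word, pooled with its reverse complement, received an E-score from the Universal PBM Analysis Suite.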
row,Sequence,PBM E-score
1,TAACTGGA,0.225
2,AATGCCAA,0.042
3,ACACGAAA,-0.131
4,GGAACCAA,0.31
5,CAATCTCC,0.0196
6,TCCTGTAA,0.354
7,AAGGAATC,0.26
8,CGAAGCCA,0.272
9,GCGCATAC,0.0321
10,AGGAATCG,0.294
11,CTAATTTC,0.189
12,CGGCAGCA,-0.0108
13,AGAAGCCA,0.362
14,ACGGTTCC,0.0629
15,ACGCCATG,-0.0676
16,ATGGCACC,0.201
17,AGAAGCAC,0.126
18,AGTAGAAC,0.0351
19,ACTGCCTA,0.0876
20,GGCGCCTA,0.385
21,GAGATTCA,-0.0394
22,ACGCTTCG,-0.0461
23,AGATACCA,0.246
24,AGTGGCAA,0.088
25,TGCAACCA,0.261

row,Sequence,PBM E-score
1,GTCCACTA,0.334
2,AGCATTCG,-0.235
3,CTAGAAGC,0.154
4,GCGCAGCA,-0.0801
5,GGAAGTTA,0.339
6,CTGCTTCC,0.177
7,GCCATCCC,-0.173
8,ATCTTCGC,-0.0394
9,ACTTCCGA,0.0686
10,TCTGCAGA,-0.194
11,ACCCGCCC,-0.135
12,ATTCCAGG,0.097
13,CTAGCACA,-0.181
14,GAACCCGA,0.195
15,CTATTGGC,0.0102
16,CTGGTGCC,0.352
17,CCCGGGAC,0.21
18,ACAGCGTC,-0.0458
19,CAAGGAAG,0.143
20,TACAAAAA,0.0752
21,ATGGAAGG,-0.201
22,CAAGCTTC,0.232
23,CTCCGCAA,0.0291
24,CCACTTGA,0.138
25,ACAGGAAG,0.455

row,Sequence,PBM E-score
1,GCCTTCAC,-0.0793
2,AAAGCCAC,0.0178
3,AAGCACCC,0.283
4,AAGCAGCC,0.308
5,ATTAAGGG,0.0551
6,AAGATGCC,0.31
7,CGCAGCAG,0.0351
8,CACGCCCA,-0.107
9,CGGGCTGC,0.234
10,AGGGATTC,0.276
11,CTCTGCGC,-0.22
12,AGTCTATG,-0.147
13,AACGCTGA,-0.0701
14,TAATGGAA,0.28
15,TGACTCCA,0.0388
16,CTTTACTC,-0.104
17,CCACAAAC,0.19
18,AGGGCAGC,0.0608
19,AACGCTGC,0.0719
20,ATGCAAAC,0.115
21,AAAATCCA,-0.012
22,GTAAAGAC,-0.129
23,CTGGTCAA,0.0775
24,AAGTTGCG,0.211
25,GGGGATAC,0.0984

row,Sequence,PBM E-score
1,AGACGCCT,0.327
2,AGGCCTAA,-0.0235
3,CAAATGGG,-0.0381
4,GCGTCTAA,0.357
5,ATAGCCAG,0.0137
6,AGCGCCTA,0.164
7,ATACGAAT,0.113
8,CCGGTTCG,-0.0186
9,ATTCCTAC,0.0721
10,CGGTGCCC,0.231
11,GCTTCTCC,0.27
12,AATTTTTG,0.1
13,AGACGCGC,0.289
14,CCTGCCTA,0.00507
15,GTCGCAAC,0.0865
16,ATAATGGA,0.196
17,CTAGGGTC,0.00957
18,AGCAACCT,0.316
19,AGTAGAAG,0.327
20,GGTCGAGA,-0.0372
21,CCCTGTAC,-0.0614
22,GAATGCGC,0.164
23,CCATCGTA,-0.145
24,ACACCCAC,0.0847
25,ATGCTAGG,-0.0494

row,Sequence,PBM E-score
1,CTACTATC,0.146
2,CAGCAACC,0.287
3,CATGCGGC,-0.0307
4,AGGATCCT,0.301
5,AACAGACC,-0.179
6,GAGATTCC,0.363
7,AGAAGCTC,0.273
8,AGCCTCTA,0.0722
9,CATCCAGA,0.268
10,GACTGTCA,-0.154
11,CGCCGCGC,0.137
12,ACGAATCT,0.122
13,CGTGGTGC,-0.0202
14,ACGGTCGA,-0.354
15,AAACAAGG,0.16
16,CCAGCCGC,-0.0253
17,TACAGGAA,0.394
18,CAAAGTGG,0.00098
19,AAATTTTA,0.126
20,CGCGCCGA,0.0709
21,AAAAGACG,0.131
22,CGGCGTGC,-0.094
23,ACAGCGGT,-0.219
24,GGGCGCCA,0.403
25,GAAGAGAA,0.0371

row,Sequence,PBM E-score
1,ACAGGAAA,0.125
2,GGATGGCA,-0.167
3,CGGGATCA,0.245
4,ACCAGAAA,0.0905
5,AGGCACCT,0.16
6,CTGGATCC,0.346
7,CCTGGAAC,-0.0042
8,AGAAGAAG,0.437
9,ATGGGCCA,-0.112
10,CAGAGAAA,-0.0752
11,GGTAGATA,0.00026
12,GAGATCCC,0.0362
13,CGGCGTCC,0.412
14,GGGCCAAC,-0.13
15,CCAATACC,0.205
16,AATTAGGA,0.315
17,CGCGAGTC,-0.109
18,GATTAGGC,-0.0727
19,ATAGGAAA,-0.0777
20,CAGGAATG,0.115
21,AGGCTGCC,0.382
22,CGTGAGGC,-0.0867
23,AAAGCCCA,-0.0697
24,CTTCCAGA,0.341
25,ATGAAATG,0.104

row,Sequence,PBM E-score
1,CGCTTCCC,0.273
2,AAAAGAGC,-0.0507
3,CGGGCAGA,-0.0209
4,ATGGCGCG,0.116
5,ATCTAGCC,0.0906
6,ATTCCTAA,0.284
7,ATCGGATA,0.0757
8,CACTAACG,0.00491
9,GACTAACC,-0.136
10,GTGGAAGA,0.172
11,AATTTACT,0.155
12,AGTTCCAT,-0.107
13,AGGAAGTC,0.337
14,AGACCTCC,-0.282
15,GAATTCCC,0.116
16,AGCAGCAG,-0.0192
17,AGGACGCC,0.453
18,AAACCTAA,0.0813
19,ACTTCCCC,0.0219
20,GTGCTACA,-0.119
21,ATACTGGA,0.373
22,ATAAAGGG,0.123
23,AGGGCGCC,0.399
